According to ChEMBL document CHEMBL1961873, “Compounds: GSK PKIS; Assays: Nanosyn kinase panel” (2012):

Experiments:
[1] = target: T1, Muscle, skeletal receptor tyrosine-protein kinase (Homo sapiens) (UniProt O15146); details: at 1 µM;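 also: reported value is the mean percent inhibition of MuSK kinase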
T1 sequence (whole entry): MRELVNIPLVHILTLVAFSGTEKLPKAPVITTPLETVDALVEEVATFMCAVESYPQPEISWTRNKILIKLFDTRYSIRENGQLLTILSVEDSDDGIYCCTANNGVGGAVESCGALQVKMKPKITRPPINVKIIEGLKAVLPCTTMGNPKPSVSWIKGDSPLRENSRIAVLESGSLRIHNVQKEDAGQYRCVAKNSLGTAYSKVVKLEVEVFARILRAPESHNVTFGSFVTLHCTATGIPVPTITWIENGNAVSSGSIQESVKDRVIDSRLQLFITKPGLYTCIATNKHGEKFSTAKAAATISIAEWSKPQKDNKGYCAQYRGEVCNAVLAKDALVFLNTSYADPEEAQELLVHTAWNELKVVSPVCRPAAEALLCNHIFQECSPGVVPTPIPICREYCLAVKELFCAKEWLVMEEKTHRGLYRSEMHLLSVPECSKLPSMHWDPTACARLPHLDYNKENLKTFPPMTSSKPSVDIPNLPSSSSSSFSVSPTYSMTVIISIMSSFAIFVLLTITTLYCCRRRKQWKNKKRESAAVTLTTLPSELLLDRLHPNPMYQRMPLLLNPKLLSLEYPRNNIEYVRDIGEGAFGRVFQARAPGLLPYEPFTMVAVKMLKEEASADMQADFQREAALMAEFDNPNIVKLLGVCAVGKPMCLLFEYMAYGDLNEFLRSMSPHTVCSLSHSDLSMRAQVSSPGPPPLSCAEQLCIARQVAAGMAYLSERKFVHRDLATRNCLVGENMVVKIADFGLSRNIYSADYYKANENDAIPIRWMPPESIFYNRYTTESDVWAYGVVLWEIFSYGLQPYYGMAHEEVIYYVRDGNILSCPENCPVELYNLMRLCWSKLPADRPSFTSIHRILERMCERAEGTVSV

[2] = target: Platelet-derived growth factor receptor alpha (Homo sapiens) (UniProt P16234); details: at 0.1 µM
Chain of Platelet-derived growth factor receptor alpha (Homo sapiens) (P16234 whole entry): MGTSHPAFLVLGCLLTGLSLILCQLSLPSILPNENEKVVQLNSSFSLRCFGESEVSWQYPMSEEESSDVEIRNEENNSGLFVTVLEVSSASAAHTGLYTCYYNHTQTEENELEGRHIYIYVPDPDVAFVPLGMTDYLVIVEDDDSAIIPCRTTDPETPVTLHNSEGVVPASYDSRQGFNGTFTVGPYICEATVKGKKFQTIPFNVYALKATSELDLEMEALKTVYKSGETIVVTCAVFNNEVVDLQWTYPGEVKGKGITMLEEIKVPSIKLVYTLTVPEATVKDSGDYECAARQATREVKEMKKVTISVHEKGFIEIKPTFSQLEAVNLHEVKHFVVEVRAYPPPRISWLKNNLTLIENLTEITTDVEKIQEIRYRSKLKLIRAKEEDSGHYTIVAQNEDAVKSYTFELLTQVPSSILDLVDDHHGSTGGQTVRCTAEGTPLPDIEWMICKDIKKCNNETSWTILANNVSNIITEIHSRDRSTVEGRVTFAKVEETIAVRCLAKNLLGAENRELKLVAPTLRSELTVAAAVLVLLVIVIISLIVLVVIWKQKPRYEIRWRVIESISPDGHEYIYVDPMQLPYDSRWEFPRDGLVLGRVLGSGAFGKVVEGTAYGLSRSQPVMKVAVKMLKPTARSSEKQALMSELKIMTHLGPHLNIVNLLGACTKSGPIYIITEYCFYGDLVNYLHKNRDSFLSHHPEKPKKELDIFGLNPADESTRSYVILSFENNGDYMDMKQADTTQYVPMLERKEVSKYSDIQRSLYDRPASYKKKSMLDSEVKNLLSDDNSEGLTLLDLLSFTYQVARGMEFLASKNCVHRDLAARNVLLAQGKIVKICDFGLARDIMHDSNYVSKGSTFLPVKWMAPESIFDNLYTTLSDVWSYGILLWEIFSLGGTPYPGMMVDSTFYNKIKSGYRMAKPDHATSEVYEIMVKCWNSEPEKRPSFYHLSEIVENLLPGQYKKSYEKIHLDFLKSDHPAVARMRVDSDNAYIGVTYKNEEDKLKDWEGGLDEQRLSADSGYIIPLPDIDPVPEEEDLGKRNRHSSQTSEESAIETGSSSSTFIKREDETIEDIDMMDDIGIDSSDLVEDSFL

[3] = target: Platelet-derived growth factor receptor alpha (Homo sapiens) (UniProt P16234); details: at 1 µM
[4] = system: Platelet-derived growth factor receptor alpha (Homo sapiens), P16234 [D842V]; details: at 0.1 µM
[5] = system: Platelet-derived growth factor receptor alpha (Homo sapiens), P16234 [D842V]; details: at 1 µM
[6] = system: Platelet-derived growth factor receptor alpha (Homo sapiens), P16234 [T674I]; details: at 0.1 µM
[7] = system: Platelet-derived growth factor receptor alpha (Homo sapiens), P16234 [T674I]; details: at 1 µM
[8] = system: Platelet-derived growth factor receptor alpha (Homo sapiens), P16234 [V561D]; details: at 0.1 µM
[9] = system: Platelet-derived growth factor receptor alpha (Homo sapiens), P16234 [V561D]; details: at 1 µM
[10] = target: Platelet-derived growth factor receptor beta (Homo sapiens) (UniProt P09619); details: at 0.1 µM
[11] = target: Platelet-derived growth factor receptor beta (Homo sapiens) (UniProt P09619); details: at 1 µM
[12] = target: Tyrosine-protein kinase FRK (Homo sapiens) (UniProt P42685); details: at 0.1 µM
Chain of Tyrosine-protein kinase FRK (Homo sapiens) (P42685 whole entry): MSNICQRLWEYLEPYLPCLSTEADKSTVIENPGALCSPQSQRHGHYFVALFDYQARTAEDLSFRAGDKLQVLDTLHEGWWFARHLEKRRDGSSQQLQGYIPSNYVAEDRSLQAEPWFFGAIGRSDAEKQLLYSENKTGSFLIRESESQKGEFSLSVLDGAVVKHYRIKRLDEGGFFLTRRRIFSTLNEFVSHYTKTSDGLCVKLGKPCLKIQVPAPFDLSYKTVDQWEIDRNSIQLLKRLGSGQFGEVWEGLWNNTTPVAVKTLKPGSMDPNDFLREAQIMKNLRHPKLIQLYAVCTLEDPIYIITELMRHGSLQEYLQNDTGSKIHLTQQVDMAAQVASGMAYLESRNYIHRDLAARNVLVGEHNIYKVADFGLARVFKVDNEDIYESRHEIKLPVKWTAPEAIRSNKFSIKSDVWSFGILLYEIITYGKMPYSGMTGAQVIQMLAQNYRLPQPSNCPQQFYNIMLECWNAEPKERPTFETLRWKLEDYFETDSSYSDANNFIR

[13] = target: Tyrosine-protein kinase FRK (Homo sapiens) (UniProt P42685); details: at 1 µM
[14] = target: Protein-tyrosine kinase 2-beta (Homo sapiens) (UniProt Q14289); details: at 0.1 µM
Chain of Protein-tyrosine kinase 2-beta (Homo sapiens) (Q14289 whole entry, looked up): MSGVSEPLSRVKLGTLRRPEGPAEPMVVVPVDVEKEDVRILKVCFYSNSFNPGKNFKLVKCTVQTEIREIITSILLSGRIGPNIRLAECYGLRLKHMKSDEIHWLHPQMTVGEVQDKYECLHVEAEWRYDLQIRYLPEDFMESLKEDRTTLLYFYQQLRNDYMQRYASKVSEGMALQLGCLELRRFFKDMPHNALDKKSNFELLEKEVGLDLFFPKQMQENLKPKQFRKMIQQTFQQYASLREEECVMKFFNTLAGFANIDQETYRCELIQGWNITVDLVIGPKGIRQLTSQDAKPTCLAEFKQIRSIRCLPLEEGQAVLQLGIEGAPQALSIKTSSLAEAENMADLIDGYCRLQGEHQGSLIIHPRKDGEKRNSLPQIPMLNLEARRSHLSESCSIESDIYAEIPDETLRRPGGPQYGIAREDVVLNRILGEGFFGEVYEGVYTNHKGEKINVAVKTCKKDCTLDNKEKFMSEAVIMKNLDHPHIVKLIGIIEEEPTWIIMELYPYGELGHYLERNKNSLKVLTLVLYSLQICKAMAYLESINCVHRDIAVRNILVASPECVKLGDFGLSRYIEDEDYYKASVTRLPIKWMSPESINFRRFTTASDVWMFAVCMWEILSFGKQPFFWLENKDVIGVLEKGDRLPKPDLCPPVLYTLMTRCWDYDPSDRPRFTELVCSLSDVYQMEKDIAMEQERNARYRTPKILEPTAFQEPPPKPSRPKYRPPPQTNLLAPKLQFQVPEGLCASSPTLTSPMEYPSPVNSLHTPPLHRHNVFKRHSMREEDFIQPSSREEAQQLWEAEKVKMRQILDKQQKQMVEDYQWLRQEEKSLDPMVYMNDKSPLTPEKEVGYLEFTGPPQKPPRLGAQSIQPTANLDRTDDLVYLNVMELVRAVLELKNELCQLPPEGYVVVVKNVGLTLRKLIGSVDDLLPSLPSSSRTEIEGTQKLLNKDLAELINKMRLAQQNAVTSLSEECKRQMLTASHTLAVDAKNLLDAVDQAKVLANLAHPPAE

[15] = target: Protein-tyrosine kinase 2-beta (Homo sapiens) (UniProt Q14289); details: at 1 µM
[16] = target: Proto-oncogene tyrosine-protein kinase receptor Ret (Homo sapiens) (UniProt P07949); details: at 0.1 µM
Chain of Proto-oncogene tyrosine-protein kinase receptor Ret (Homo sapiens) (P07949 whole entry): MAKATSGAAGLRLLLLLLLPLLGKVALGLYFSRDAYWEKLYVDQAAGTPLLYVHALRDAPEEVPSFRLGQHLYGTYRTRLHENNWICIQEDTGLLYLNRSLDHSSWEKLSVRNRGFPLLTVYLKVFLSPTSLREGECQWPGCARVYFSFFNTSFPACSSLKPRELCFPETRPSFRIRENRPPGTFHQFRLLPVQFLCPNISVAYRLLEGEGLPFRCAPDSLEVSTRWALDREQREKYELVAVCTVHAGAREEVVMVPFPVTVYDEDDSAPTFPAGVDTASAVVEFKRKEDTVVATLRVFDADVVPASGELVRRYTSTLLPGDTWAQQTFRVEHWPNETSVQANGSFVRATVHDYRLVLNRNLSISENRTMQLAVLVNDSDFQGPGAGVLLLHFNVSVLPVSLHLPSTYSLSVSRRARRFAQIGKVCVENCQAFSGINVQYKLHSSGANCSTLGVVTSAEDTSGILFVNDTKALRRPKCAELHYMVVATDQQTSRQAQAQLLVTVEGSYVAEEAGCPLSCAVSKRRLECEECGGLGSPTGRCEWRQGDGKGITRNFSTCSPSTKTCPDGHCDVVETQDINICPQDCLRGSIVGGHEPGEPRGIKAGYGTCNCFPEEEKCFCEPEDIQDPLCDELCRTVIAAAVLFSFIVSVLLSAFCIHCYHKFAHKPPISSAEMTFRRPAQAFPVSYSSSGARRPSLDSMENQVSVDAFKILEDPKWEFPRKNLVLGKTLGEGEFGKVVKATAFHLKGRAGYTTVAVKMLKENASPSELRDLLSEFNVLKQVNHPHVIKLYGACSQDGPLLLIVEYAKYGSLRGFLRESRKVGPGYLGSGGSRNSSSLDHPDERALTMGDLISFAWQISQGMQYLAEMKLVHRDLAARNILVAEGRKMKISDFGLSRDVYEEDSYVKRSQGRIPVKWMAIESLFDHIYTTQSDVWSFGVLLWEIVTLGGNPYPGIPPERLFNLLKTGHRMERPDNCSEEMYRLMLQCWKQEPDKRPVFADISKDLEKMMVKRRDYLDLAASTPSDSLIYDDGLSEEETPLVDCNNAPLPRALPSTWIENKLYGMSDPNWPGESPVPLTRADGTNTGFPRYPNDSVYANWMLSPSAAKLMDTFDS

[17] = target: Proto-oncogene tyrosine-protein kinase receptor Ret (Homo sapiens) (UniProt P07949); details: at 1 µM
[18] = system: Proto-oncogene tyrosine-protein kinase receptor Ret (Homo sapiens), P07949 [V804L]; details: at 0.1 µM
Chain of Proto-oncogene tyrosine-protein kinase receptor Ret (Homo sapiens), P07949 [V804L] (P07949 whole entry V804L): as the sequence (P07949 whole entry) above, with V804L counted along it

[19] = system: Proto-oncogene tyrosine-protein kinase receptor Ret (Homo sapiens), P07949 [V804L]; details: at 1 µM
[20] = system: Proto-oncogene tyrosine-protein kinase receptor Ret (Homo sapiens), P07949 [Y791F]; details: at 0.1 µM

Row | SMILES | inhibition [1] [%] | inhibition [2] [%] | inhibition [3] [%] | inhibition [4] [%] | inhibition [5] [%] | inhibition [6] [%] | inhibition [7] [%] | inhibition [8] [%] | inhibition [9] [%] | inhibition [10] [%] | inhibition [11] [%] | inhibition [12] [%] | inhibition [13] [%] | inhibition [14] [%] | inhibition [15] [%] | inhibition [16] [%] | inhibition [17] [%] | inhibition [18] [%] | inhibition [19] [%] | inhibition [20] [%]
1 | CNC(=O)c1cncc(/C=C/c2c(Cl)cccc2Cl)c1 | 6.78 | 8.07 | 21.1 | 0.55 | 4.33 | 1.59 | 5.24 | 14.1 | 43 | 5.46 | 17.8 | 3.04 | 11 | 4.56 | 7.83 | 3.32 | 12.3 | 3.35 | 10.2 | 14.7
2 | CS(=O)(=O)CCNCc1ccc(-c2ccc3ncnc(Nc4ccc(OCc5cccc(F)c5)c(C(F)(F)F)c4)c3c2)o1 | 2.72 | 2.57 | 6.52 | 2.53 | 4.33 | 5.78 | 5.59 | 3.25 | 3.17 | -0.33 | 1.85 | 2.17 | 3.48 | 9.54 | 10.4 | 6.1 | 3.78 | 1.9 | 4.58 | 2.66
3 | CC1=C(C(=O)Nc2ccc3[nH]ncc3c2)C(c2ccc3ccccc3c2)CC(=O)N1 (stereo not given) | 5.45 | 8.08 | 14.6 | 2.86 | 5.83 | 3.54 | 5.01 | 5.52 | 7.45 | 2.15 | 13.7 | 2.73 | 17.3 | 3.97 | 7.64 | 20.4 | 65.8 | 12.4 | 53.2 | 20.1
4 | COc1ccc(-c2ccncc2)cc1C(N)=O | 8.58 | 10.2 | 15.4 | 1.62 | 4.35 | 5.26 | 8.98 | 3.41 | 6.77 | 5.16 | 11.4 | 4.92 | 5.68 | 5.98 | 11.3 | 3.52 | 6.29 | 2.72 | 9.41 | 4.39
5 | COc1cccc(-n2ncc3c(N/N=C/c4cccc(F)c4)ncnc32)c1 | 11.4 | 13.6 | 49.5 | 10.6 | 48.1 | 6.11 | 22.2 | 8.22 | 41.1 | 12.2 | 51.1 | 1.84 | 2.7 | 9.51 | 9.99 | 2.64 | 18.3 | 3.55 | 9.3 | 4.94
6 | CCCN1CCC=C(c2ccc(Nc3nc(Nc4ccccc4C(N)=O)c4cc[nH]c4n3)c(C)c2)C1 | 20.5 | 9.67 | 40.6 | 2.55 | 24.2 | 4.99 | 9.94 | 5.63 | 28.7 | 8.75 | 37.2 | 1.94 | 4.17 | 78 | 94.9 | 5.97 | 24.3 | 18.6 | 58.3 | 9.36
7 | COc1cc2c(cc1Nc1nc(N3CCc4ccccc43)c3cc[nH]c3n1)N(C(=O)CN(C)C)CC2 | 4.18 | 4.13 | 3.64 | 0.92 | -1.2 | 1.67 | 0.13 | -0.57 | 2.32 | 1.46 | 3.27 | 0.34 | 0.69 | 59.7 | 90 | 3.49 | 9.16 | 0.54 | 4.92 | 1.4
